Where “and” joins values, the source holds several entries; their conditions need not be identical. Equal values may be shown once. Out of some 5,500 compounds screened, about 2,000 (36%) were called active. Inconclusive results (about 18%) are left out. Cut-off read from the data, not from the text of the source: active = normalized growth mostly below about 0.91 (no sharp cut-off); inconclusive = no clear call, values can overlap the other calls; inactive = mostly above about 0.92. Some of the results follow.
Assay: chemical genetic growth profiling, strain panel (AID 1159580);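 note: tested at 20 µM; growth read once vehicle control cultures reached saturation at 30 °C; 1 = growth at the plate median or of vehicle wells; lower values mean less growth of the strain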
Settings: S. cerevisiae deletion strains, growth OD

Measured: normalized growth

COc1cc2c(cc1OC)-c1cc3ccc(OC)c(OC)c3c[n+]1CC2
inactive: locus YAL013W, strain DEP1, active compounds read low 0.993 | locus YAL021C, strain ccr4, active compounds read low 0.988 | locus YAL026C, strain drs2, active compounds read low 0.987 | locus YAL030W, strain snc1, active compounds read low 0.988 | locus YBL061C, strain skt5, active compounds read low 0.988 | locus YBR009C, strain hhf1, active compounds read low 0.984 | locus YBR021W, strain FUR4, active compounds read low 0.977 and 1.02 | locus YBR023C, strain chs3, active compounds read low 0.983 | locus YBR171W, strain sec66, active compounds read low 0.971 | locus YBR229C, strain ROT2, active compounds read low 0.979 and 1 | locus YBR231C, strain swc5, active compounds read low 0.981 | locus YBR279W, strain paf1, active compounds read low 0.979 | locus YCL011C, strain gbp2, active compounds read low 0.991 | locus YCL016C, strain dcc1, active compounds read low 0.978 | locus YCL029C, strain bik1, active compounds read low 0.991 and 1.01 | locus YCL061C, strain MRC1, active compounds read low 0.989 | locus YCL069W, strain vba3, active compounds read low 0.988 | locus YCR088W, strain abp1, active compounds read low 0.98 | locus YDL005C, strain med2, active compounds read low 0.975 | locus YDL035C, strain GPR1, active compounds read low 1.1 and 0.985 | locus YDL040C, strain nat1, active compounds read low 0.988 | locus YDL074C, strain BRE1, active compounds read low 1.05 and 1.02 | locus YDL101C, strain DUN1, active compounds read low 0.982 and 1.03 | locus YDL134C, strain PPH21, active compounds read low 0.989 and 0.983 | locus YDL185W, strain tfp1, active compounds read low 0.988 and 1.03 | locus YDL192W, strain arf1, active compounds read low 0.991 and 1.01 | locus YDR001C, strain nth1, active compounds read low 0.982 | locus YDR069C, strain doa4, active compounds read low 0.976 | locus YDR101C, strain arx1, active compounds read low 0.985 and 1.02 | locus YDR137W, strain rgp1, active compounds read low 0.97 | locus YDR150W, strain NUM1, active compounds read low 0.992 and 1.01 | locus YDR159W, strain sac3, active compounds read low 0.999 | locus YDR162C, strain NBP2, active compounds read low 1.01 and 1 | locus YDR195W, strain ref2 0.921 | locus YDR297W, strain sur2, active compounds read low 0.984 | locus YDR318W, strain mcm21, active compounds read low 0.987 and 1.01 | locus YDR334W, strain swr1, active compounds read low 0.986 | locus YDR335W, strain msn5, active compounds read low 0.99 | locus YDR388W, active compounds read low 0.99 and 1.02 | locus YDR392W, strain spt3, active compounds read low 1.01 | locus YDR502C, strain sam2, active compounds read low 0.985 and 1.01 | locus YEL003W, strain gim4, active compounds read low 0.99 | locus YEL037C, strain rad23, active compounds read low 0.987 | locus YEL061C, strain CIN8 (second series), active compounds read low 0.967 | locus YEL061C, strain CIN8, active compounds read low 0.99 and 1.01 | locus YER015W, strain faa2, active compounds read low 0.989 | locus YER016W, strain bim1, active compounds read low 0.987 | locus YER110C, active compounds read low 0.983 and 1.02 | locus YER111C, strain swi4, active compounds read low 0.97 | locus YER155C, strain BEM2 (second series), active compounds read low 0.909 | locus YER155C, strain BEM2, active compounds read low 0.994 and 1.01 | locus YER167W, strain BCK2, active compounds read low 0.977 and 0.997 | locus YFR010W, strain ubp6, active compounds read low 0.969 | locus YGL078C, strain dbp3, active compounds read low 0.991 and 1.01 | locus YGL086W, strain mad1, active compounds read low 0.952 and 0.998 | locus YGL167C, strain pmr1, active compounds read low 0.981 | locus YGL173C, strain kem1, active compounds read low 0.98 | locus YGL227W, strain vid30, active compounds read low 0.974 | locus YGL240W, strain doc1, active compounds read low 0.969 | locus YGL248W, strain PDE1, active compounds read low 0.983 and 1.02 | locus YGL253W, strain hxk2, active compounds read low 0.996 | locus YGR078C, strain PAC10, active compounds read low 1.01 | locus YGR135W, strain pre9, active compounds read low 1 and 1.01 | locus YGR229C, strain SMI1, active compounds read low 1.02 | locus YGR252W, strain gcn5, active compounds read low 0.952 and 1.02 | locus YHR013C, strain ard1, active compounds read low 0.966 | locus YHR027C, strain rpn1, active compounds read low 0.975 | locus YHR030C, strain SLT2, active compounds read low 0.989 and 1.04 and 1 | locus YHR079C, strain IRE1 (second series), active compounds read low 0.991 and 1.02 | locus YHR079C, strain IRE1, active compounds read low 1.03 | locus YHR094C, strain hxt1, active compounds read low 0.991 and 1.02 | locus YHR129C, strain ARP1, active compounds read low 0.987 and 1.01 | locus YHR142W, strain chs7, active compounds read low 1.02 | locus YHR200W, strain rpn10, active compounds read low 0.987 and 1 | locus YIL066C, strain RNR3, active compounds read low 0.973 and 0.985 | locus YIL073C, strain SPO22, active compounds read low 0.95 and 1.04 | locus YIL125W, strain kgd1, active compounds read low 0.996 and 1.01 | locus YIR030C, strain dcg1, active compounds read low 0.989 and 1.01 | locus YJL092W, strain hpr5, active compounds read low 0.979 | locus YJL095W, strain BCK1 (second series), active compounds read low 0.973 | locus YJL095W, strain BCK1, active compounds read low 1 and 1.02 and 1.05 | locus YJL115W, strain asf1, active compounds read low 0.975 | locus YJL129C, strain trk1, active compounds read low 0.96 | locus YJL134W, strain LCB3, active compounds read low 0.97 and 1 | locus YJL154C, strain vps35, active compounds read low 0.98 | locus YJL164C, strain tpk1, active compounds read low 0.98 | locus YJL166W, strain qcr8, active compounds read low 0.974 | locus YJL168C, strain set2, active compounds read low 0.989 and 1.02 | locus YJL187C, strain SWE1 (second series), active compounds read low 0.997 and 1.05 | locus YJR043C, strain POL32, active compounds read low 0.998 and 0.991 | locus YJR066W, strain TOR1, active compounds read low 0.965
